From PubChem BioAssay come the findings set out here.

Assay [1] can be described thus: binders of probe aFSTL3 on microarray, primary screen, stem cell growth factor project, biochemical, small-molecule microarray, fluorescence 635/667 (AID 1064).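 Also: measures binding of the biotinylated anti-FSTL3 antibody to printed compounds.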 Conditions: higher = more signal.
A short description of assay [2]: binders from COS7 lysate, DM2A8 probe, primary screen, torsin A project, cell lysate, small-molecule microarray, fluorescence 635/667 (AID 1065). Conditions: higher = more signal, COS7 lysate expressing mutant human TOR1A.
Assay [3] in a line: binders of probe aFGF2 on microarray, primary screen, stem cell growth factor project, biochemical, small-molecule microarray, fluorescence 635/667 (AID 1067).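 Also: measures binding of biotinylated aFGF2 protein to printed compounds on slides; z-score merges feature fluorescence and signal-to-noise across triplicate slides.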 Conditions: higher = more signal.
Assay [4] in a line: binders of probe aFGF10 on microarray, primary screen, stem cell growth factor project, biochemical, small-molecule microarray, fluorescence 635/667 (AID 1071).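 Also: score merges 667 nm spot intensity and signal to noise from triplicate slides.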 Conditions: higher = more signal.
The target of assay [5] is Neurogenic locus notch homolog protein 2 (Homo sapiens) (UniProt Q04721). The assay can be described thus: Notch2 binders on small-molecule microarrays, primary screen, biochemical, small-molecule microarray, 635 nm fluorescence, stem cell growth factors (AID 1073). Conditions: Notch2 binding, higher = more signal.
Assay [6] has as its target Pro-neuregulin-1, membrane-bound isoform (Homo sapiens) (UniProt Q02297). The assay can be described thus: NRG1 binders on small-molecule microarrays, primary screen, psychiatric disease protein project, biochemical, small-molecule microarray, fluorescence 635/667 (AID 1075).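 Also: score combines 667 nm spot fluorescence with signal to noise.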 Conditions: NRG1 binding, 635 nm fluorescence, higher = more signal.
For assay [7], the system named is Neuregulin-1 EGF-like domain. As to the kind of experiment: binders of neuregulin-1 EGF-like domain, primary screen, biochemical, small-molecule microarray, 635 nm fluorescence (AID 1081).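 Also: binding of the protein to compounds printed on small-molecule microarray slides.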 Conditions: small-molecule microarray binding, higher = more signal.
Assay [8] can be described thus: FRG1 promoter luciferase signal modulators, primary screen, FRG1 inhibition for FSHD, cell-based, C2C12 myotubes, firefly/Renilla luciferase, luminescence (AID 1084). Conditions: higher = more signal, called active from +8 up or from −8 down.
A short description of assay [9]: binders of probe aFST on microarray, primary screen, stem cell growth factor project, biochemical, small-molecule microarray, fluorescence 635/667 (AID 1086).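 Also: score merges 667 nm fluorescence with signal-to-noise of each printed compound spot.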 Conditions: higher = more signal.
Assay [10] in a line: binders of probe aHhip on microarray, primary screen, stem cell growth factor project, biochemical, small-molecule microarray, fluorescence 635/667 (AID 1087).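 Also: score merges spot fluorescence at 667nm with spot signal to noise ratio.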 Conditions: higher = more signal.
In assay [11] the test system is PRMT1 (protein arginine N-methyltransferase 1). As to the kind of experiment: PRMT1 binders on small-molecule microarrays, primary screen, biochemical, small-molecule microarray, 635 nm fluorescence (AID 1088).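 Also: binding of Prmt1 protein to compounds spotted on small-molecule microarray slides.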 Conditions: small-molecule microarray binding, higher = more signal.
Assay [12] can be described thus: yeast growth modulation, basal conditions, primary screen, YJM789 clinical isolate, OD600, 24 h (AID 1089).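 Also: growth of clinical yeast isolate S. cerevisiae YJM 789 seeded 1000 cells per well; test concentration not given here.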 Conditions: S. cerevisiae YJM789 growth, higher = more signal, called active from +8 up or from −8 down.
Assay [13] is described as follows: fission yeast growth modulation, primary screen, strain 972, OD600, 24 h, no modulator (AID 1090).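 Also: basal condition with compound alone and no growth modifier present; test concentration not given here.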 Conditions: S. pombe 972 growth, higher = more signal, called active from +8 up or from −8 down.
Assay [14] in a line: S. cerevisiae growth modulation with rapamycin, primary screen, strain BY4716, OD600, 96 h (AID 1091). Also: test concentration not given here. Conditions: higher = more signal, called active from +8 up or from −8 down.
The target of assay [15] is Torsin-1A-interacting protein 2 (Homo sapiens) (UniProt Q8NFQ8). The assay can be described thus: LULL1 binders on small-molecule microarray, primary screen, cell lysate, human LULL1 lysate, 635/667 nm fluorescence (AID 1092).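 Also: probe is lysate of COS7 cells overexpressing human LULL1; score merges per-feature 667 nm fluorescence with signal-to-noise.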 Conditions: hLULL1 lysate binding, 635 nm fluorescence, higher = more signal.
Assay [16] is described as follows: E. coli growth modulation, two-sided OD650, primary screen, E. coli filamentation project, strain DRC41, 24 h (AID 1093).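 Also: MC1000 strain lacking acrAB efflux and sulA so SOS filamentation is blocked; test concentration not given here.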 Conditions: OD650, 24 h, higher = more signal, called active from +8 up or from −8 down.
The nature of assay [17]: small-molecule microarray binders of probe aLefty2, primary screen, biochemical, biotinylated probe, 635/667 nm fluorescence (AID 1094).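 Also: score merges spot fluorescence near 667 nm with spot signal-to-noise ratio.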 Conditions: higher = more signal.
The test system of assay [18] is Noggin (protein binding on small-molecule microarray). As to the kind of experiment: Noggin binders on small-molecule microarray, primary screen, biochemical, 635/667 nm fluorescence (AID 1095).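 Also: score merges 667 nm feature fluorescence with signal to noise over triplicate slides.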 Conditions: 635 nm fluorescence, higher = more signal.
Assay [19] has as its target Neurogenic locus notch homolog protein 3 (Homo sapiens) (UniProt Q9UM47). As to the kind of experiment: NOTCH3 binders on small-molecule microarray, primary screen, biochemical, 635/667 nm fluorescence (AID 1096). Conditions: NOTCH3 binding, 635 nm fluorescence, higher = more signal.
Assay [20] is described as follows: small-molecule microarray binders of probe aEGFR, primary screen, biochemical, biotinylated probe, 635/667 nm fluorescence (AID 1097).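 Also: probe is a biotinylated anti-EGFR antibody binding compounds printed on slides; score combines fluorescence near 667 nm and signal to noise of each spot.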 Conditions: higher = more signal.

The source made the active and inactive calls.

Chain of Neurogenic locus notch homolog protein 2 (Homo sapiens) (Q04721 whole entry, looked up, canonical isoform): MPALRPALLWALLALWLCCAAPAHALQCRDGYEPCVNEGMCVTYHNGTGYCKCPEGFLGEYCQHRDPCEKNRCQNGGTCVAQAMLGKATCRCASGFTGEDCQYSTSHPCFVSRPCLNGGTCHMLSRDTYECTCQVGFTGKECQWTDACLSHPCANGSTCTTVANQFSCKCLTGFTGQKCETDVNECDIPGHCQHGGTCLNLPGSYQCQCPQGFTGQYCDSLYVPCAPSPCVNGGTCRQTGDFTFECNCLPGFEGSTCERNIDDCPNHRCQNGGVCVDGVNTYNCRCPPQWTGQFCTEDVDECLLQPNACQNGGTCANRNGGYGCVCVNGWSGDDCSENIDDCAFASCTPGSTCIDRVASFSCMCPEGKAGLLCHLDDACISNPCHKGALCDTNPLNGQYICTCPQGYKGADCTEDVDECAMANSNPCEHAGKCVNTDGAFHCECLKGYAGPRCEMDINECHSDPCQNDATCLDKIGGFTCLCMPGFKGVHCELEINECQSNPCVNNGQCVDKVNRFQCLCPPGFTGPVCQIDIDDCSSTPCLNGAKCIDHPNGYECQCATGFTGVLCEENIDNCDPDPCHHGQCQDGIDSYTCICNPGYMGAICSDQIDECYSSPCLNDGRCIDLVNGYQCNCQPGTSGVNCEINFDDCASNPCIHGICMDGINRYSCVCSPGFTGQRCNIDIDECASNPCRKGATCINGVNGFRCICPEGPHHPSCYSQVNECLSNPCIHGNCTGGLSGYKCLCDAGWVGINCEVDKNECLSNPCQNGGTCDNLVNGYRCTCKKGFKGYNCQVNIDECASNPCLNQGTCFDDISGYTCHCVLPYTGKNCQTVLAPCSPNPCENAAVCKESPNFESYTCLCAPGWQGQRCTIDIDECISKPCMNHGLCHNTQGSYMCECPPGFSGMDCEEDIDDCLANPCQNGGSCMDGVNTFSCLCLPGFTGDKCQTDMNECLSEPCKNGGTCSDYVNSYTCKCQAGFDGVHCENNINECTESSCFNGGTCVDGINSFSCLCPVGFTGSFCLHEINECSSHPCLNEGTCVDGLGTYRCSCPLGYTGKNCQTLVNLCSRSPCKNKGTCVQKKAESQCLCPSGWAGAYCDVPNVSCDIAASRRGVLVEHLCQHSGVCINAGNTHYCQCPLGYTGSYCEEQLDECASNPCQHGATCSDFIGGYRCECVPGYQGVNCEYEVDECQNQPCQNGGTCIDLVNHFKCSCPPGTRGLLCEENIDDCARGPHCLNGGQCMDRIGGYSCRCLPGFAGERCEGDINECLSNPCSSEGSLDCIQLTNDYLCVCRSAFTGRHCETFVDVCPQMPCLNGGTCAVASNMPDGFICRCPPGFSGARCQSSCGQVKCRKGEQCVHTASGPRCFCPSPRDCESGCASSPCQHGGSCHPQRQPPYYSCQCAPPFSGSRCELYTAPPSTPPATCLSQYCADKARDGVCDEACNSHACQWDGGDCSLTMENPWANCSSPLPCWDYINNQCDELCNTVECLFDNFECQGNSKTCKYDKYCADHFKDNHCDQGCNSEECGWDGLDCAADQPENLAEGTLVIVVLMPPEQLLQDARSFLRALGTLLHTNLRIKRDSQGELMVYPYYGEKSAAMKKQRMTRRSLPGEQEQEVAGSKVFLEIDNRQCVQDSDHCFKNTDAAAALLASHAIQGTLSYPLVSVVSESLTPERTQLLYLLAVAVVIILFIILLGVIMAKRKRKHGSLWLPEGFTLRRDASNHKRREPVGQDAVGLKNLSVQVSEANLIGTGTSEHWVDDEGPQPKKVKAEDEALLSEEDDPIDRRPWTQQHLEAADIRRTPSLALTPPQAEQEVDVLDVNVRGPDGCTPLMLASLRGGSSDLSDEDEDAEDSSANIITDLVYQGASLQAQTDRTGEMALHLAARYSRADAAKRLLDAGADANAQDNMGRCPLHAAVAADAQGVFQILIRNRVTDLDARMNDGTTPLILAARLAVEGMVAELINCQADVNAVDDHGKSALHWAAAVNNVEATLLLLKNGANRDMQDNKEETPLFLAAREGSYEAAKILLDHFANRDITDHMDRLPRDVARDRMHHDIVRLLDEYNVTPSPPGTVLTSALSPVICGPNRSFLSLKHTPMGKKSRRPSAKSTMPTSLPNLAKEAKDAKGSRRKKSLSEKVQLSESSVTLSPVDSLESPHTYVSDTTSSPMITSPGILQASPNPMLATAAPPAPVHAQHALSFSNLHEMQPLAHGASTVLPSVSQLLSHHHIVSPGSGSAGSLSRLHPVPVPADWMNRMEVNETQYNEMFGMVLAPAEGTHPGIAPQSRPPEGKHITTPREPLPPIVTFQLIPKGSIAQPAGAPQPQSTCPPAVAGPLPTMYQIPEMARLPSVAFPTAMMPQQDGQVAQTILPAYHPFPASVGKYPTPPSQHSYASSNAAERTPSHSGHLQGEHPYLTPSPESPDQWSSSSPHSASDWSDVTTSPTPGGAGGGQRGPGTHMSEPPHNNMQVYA
Chain of Neurogenic locus notch homolog protein 3 (Homo sapiens) (Q9UM47 whole entry, looked up): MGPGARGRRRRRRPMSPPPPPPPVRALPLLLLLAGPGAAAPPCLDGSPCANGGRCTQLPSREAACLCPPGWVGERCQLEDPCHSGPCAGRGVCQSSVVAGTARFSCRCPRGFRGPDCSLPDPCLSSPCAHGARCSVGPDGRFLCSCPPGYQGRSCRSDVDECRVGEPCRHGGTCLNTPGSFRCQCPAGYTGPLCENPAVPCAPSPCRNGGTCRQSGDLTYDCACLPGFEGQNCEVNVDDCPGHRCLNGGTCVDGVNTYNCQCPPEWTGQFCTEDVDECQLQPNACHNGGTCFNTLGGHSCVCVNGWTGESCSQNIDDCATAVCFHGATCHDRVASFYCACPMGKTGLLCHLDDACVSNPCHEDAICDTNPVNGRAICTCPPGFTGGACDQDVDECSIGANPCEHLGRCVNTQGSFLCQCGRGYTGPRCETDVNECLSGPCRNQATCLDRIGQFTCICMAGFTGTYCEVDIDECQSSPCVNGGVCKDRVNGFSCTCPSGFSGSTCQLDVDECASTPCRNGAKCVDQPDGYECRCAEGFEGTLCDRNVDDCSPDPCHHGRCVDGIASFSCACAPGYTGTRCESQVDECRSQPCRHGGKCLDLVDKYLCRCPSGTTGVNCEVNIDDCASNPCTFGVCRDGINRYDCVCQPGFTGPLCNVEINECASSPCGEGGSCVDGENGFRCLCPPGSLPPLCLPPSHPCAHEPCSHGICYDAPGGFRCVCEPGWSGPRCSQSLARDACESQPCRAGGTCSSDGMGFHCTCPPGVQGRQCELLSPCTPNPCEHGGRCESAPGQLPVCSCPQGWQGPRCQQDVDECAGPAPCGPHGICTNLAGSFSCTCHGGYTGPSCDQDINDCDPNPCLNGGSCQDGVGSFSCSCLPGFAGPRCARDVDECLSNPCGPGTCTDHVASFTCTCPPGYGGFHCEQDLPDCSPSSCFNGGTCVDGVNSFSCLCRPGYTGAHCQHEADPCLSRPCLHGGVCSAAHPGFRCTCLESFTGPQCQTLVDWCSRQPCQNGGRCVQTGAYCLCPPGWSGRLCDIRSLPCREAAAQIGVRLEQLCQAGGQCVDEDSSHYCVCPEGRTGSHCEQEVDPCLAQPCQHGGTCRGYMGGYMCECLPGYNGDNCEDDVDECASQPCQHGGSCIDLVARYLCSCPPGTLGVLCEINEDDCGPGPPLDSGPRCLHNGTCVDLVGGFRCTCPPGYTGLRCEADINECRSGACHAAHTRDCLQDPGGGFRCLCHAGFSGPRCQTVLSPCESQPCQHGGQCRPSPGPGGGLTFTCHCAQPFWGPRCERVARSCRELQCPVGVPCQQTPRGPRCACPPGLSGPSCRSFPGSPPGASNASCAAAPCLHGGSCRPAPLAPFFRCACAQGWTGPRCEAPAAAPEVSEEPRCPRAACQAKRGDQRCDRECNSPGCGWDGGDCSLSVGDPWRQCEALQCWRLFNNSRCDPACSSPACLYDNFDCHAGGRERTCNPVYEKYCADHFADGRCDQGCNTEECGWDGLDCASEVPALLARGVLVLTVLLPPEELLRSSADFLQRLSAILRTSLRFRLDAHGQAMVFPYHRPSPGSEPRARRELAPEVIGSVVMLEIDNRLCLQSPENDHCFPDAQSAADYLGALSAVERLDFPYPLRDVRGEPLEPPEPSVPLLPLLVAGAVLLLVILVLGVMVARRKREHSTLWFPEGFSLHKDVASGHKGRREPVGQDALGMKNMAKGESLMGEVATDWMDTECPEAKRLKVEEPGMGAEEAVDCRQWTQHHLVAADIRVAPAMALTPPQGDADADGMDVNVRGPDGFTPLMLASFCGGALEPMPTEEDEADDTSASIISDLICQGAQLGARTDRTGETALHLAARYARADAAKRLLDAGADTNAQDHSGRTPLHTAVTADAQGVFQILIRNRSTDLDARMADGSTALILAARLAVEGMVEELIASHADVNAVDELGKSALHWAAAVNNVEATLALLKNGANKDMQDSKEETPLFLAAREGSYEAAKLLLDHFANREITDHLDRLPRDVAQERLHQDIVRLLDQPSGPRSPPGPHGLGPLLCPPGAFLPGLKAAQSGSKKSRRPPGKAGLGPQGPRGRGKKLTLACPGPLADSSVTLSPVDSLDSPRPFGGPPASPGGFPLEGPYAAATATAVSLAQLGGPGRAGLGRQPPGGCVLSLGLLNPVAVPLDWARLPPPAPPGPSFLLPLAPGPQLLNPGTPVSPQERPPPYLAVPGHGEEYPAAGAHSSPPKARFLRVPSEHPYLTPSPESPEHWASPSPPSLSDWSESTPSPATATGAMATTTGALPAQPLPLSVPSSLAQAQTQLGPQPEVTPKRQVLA

Consider `C=CCC(OC(C)=O)[C@@H]1[C@@H](N(Cc2ccc(-c3ccccc3)cc2)C(=O)c2ccc(C)cc2)c2cc(OCCCO)ccc2N1C(=O)Cc1ccc(OC)cc1` (stereo not given in full), for which the composite z-score in assay [1] is -0.0305; in assay [2] it was 0.0667; in assay [3], -0.078; in assay [4], 0.27; in [5], -0.0045; in assay [6] it was -0.369. Also, the composite z-score was -0.453 in assay [7]; 0.255 in [9]; -0.0994 in assay [10]; 1.1 in assay [11]; 0.178 in [15]; -0.166 in assay [17]. Besides, the composite z-score in assay [18] was 0.0438; in [19], 0.338; in assay [20], -0.109. The z-score was -1.32 (inactive) in assay [8]; -2.3 (inactive) in [12]; -1.13 (inactive) in assay [13]; -0.713 (inactive) in [14]; 1.26 (inactive) in [16].
Turning to `Cc1ccc(S[C@]2(C(=O)NCCCN(C)C)CC(=O)N(Cc3ccccc3)[C@@H]2c2ccc(CO)cc2)cc1`, the composite z-score is 1.15 in assay [1]; -0.533 in [2]; -0.145 in assay [3]; -0.193 in assay [4]; -1.24 in assay [5]; -0.234 in [6]. For the same compound, the composite z-score in assay [7] was -1.11; in assay [9], -0.101; in assay [10], -0.409; in assay [11] it was 1.25; in assay [15], 2.01; in [17] it was 0.555. Moreover, the results for the composite z-score in [18], in assay [19] and in [20] were -0.511, -0.631 and -0.152, respectively. Besides, the z-score in assay [8] was -1.76 (inactive); in [12], -0.933 (inactive); in assay [13], -1.18 (inactive); in assay [14], -1.03 (inactive); in assay [16] it was -0.0465 (inactive).
In the case of `Cc1ccc(S[C@]2(C(=O)NCC(C)C)CC(=O)N(Cc3ccccc3)[C@@H]2c2ccc(CO)cc2)cc1`, the composite z-score in [1] was 0.148; in assay [2], -0.674; in assay [3], -0.076; in [4] it was 0.146; in assay [5], -0.967; in assay [6], -0.431. For the same compound, the composite z-score in assay [7] was 0.221; in [9] it was 0.161; in assay [10], -0.226; in [11], 0.744; in assay [15], 1.86; in assay [17], 0.189. The values for the composite z-score in assay [18], in assay [19] and in assay [20] were -0.779, -0.331 and -0.236, respectively. Further, the z-score in assay [8] was -3.05 (inactive); in [12], -1.14 (inactive); in [13], -1.14 (inactive); in assay [14], -0.256 (inactive); in [16], -0.579 (inactive).
For the compound `COc1ccc(C(=O)Nc2cccc(CN3C(=O)[C@@]4(O[C@@H](CCn5cc([C@H](O)c6ccccc6)nn5)[C@H]([Si](C)(C)c5ccc(OC)cc5)[C@H]4C)c4ccccc43)c2)cc1`, the composite z-score in [1] was 0.395; in assay [2], -0.559; in assay [3] it was -0.123; in [4] it was 0.335; in assay [5] it was 0.336; in assay [6], 0.838. The composite z-score in assay [7] was found to be 1.14; in assay [9], 0.179; in [10], 0.0373; in assay [11] it was 0.677; in assay [15], 1.11; in assay [17], 0.0123. The composite z-score was 1.58 in [18], 0.806 in [19] and -0.0947 in assay [20]. The z-score in assay [8] was -1.47 (inactive); in assay [12], -0.384 (inactive); in [13], -1.17 (inactive); in [14], 0.0585 (inactive); in [16], -0.594 (inactive).
Regarding `CN1C(=O)C2C=CC(C(O)C3=C[C@H]4C[C@@H](C3)C4(C)C)N(Nc3ccc([N+](=O)[O-])cc3[N+](=O)[O-])C2C1=O` (stereo not given in full), the composite z-score in assay [1] amounted to 0.574; in [2] it was 0.156; in [3], 0.15; in assay [4], 0.733; in assay [5], 1.66; in [6] it was 1.51. For the same compound, the composite z-score in assay [7] amounted to 1.33; in [9] it was 0.642; in assay [10] it was 0.0826; in assay [11], 1.49; in assay [15], 3.28; in assay [17], 0.256. The composite z-score was found to be 0.0179 in assay [18], 1.02 in assay [19] and 0.213 in assay [20]. In addition, the z-score is 0.0285 (inactive) in assay [8]; 1.07 (inactive) in assay [12]; 0.595 (inactive) in assay [13]; 1.96 (inactive) in [14]; -0.43 (inactive) in assay [16].
